Results: PubChem BioAssay (Tox21)
Several values for one entry are separate records, joined by “and”; a condition that tells them apart may be missing. Identical values can stand only once. Results filed as inconclusive are left out. Where a call stands in place of a potency, no number is given. The source holds several records for some structures; these can differ, active in one and inactive in another. Activity calls are given as the source filed them. Calls follow the shape of the dose curve; as a rule, active = well fitted activation curve with a large enough effect in the repeat runs; inconclusive = weak or mixed curves; inactive = flat fitted curve, though single readings scatter.

assay: A CellTox Green Cytotoxicity Assay to monitor cytotoxicity in HepG2 cells - 32 hour (AID 1224883); settings: CellTox Green fluorescence; series mostly up to 76.8 µM; also: nearly all actives have a fitted effect of over 50% in size
How it was run: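 First, HepG2 cells (600/well) mixed with reagent were plated; second, after 5 h at 37 C they received compounds via pintool; third, fluorescence was measured at 0 h through 40 h at 8 h intervals.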
Potency is read from the fitted curve at half-maximal effect.

SMILES | Potency
CC(C)(C)c1cc(Cc2cc(C(C)(C)C)c(O)c(C(C)(C)C)c2)cc(C(C)(C)C)c1O | inactive
COC(=O)c1cccnc1 | inactive
CCCCCCC=O | inactive
CCCCC(C=O)CC (stereo not drawn) | inactive and 14.6 µM (active)
CC(O)CC(C)(C)O (stereo not drawn) | inactive
O=c1[nH]cnc2[nH]ncc12 | inactive
CCCCCCCCCCCCCCCC(=O)OC(C)C | inactive
CC(=O)OC1CC(C)OC(C)O1 (stereo not drawn) | inactive
CC1(C)NC(=O)NC1=O | inactive
Clc1ccccn1 | inactive
CC(=O)OCCOC(C)=O | inactive
CCc1ccccc1CC | inactive
CC(C)OC(=O)COc1ccc(Cl)cc1Cl | inactive
COc1ccc(N)c(C)c1 | inactive
c1ccc2c(c1)Cc1ccccc1-2 | inactive
CC(C)(Oc1ccc(CCNC(=O)c2ccc(Cl)cc2)cc1)C(=O)O | inactive
O=C1C(c2[nH]c3ccccc3c2O)=Nc2ccccc21 | inactive
O=C(OCC1CCC2OC2C1)C1CCC2OC2C1 (stereo not drawn) | inactive
CCCCCCCCCCCCCCCCO | inactive

SMILES | Potency
O=C(O)Cn1c(=O)n(Cc2ccc(Br)cc2F)c(=O)c2ccc(Cl)cc21 | inactive
CCCCCCCC=O | inactive
C[C@]12CCC(=O)C=C1CC[C@@H]1[C@@H]2[C@@H](O)C[C@@]2(C)[C@H]1CC[C@]2(O)C(=O)CO | inactive
CCOCCOCCOCCO | inactive
C[Si]1(C)O[Si](C)(C)O[Si](C)(C)O[Si](C)(C)O1 | inactive
N[C@H](Cc1c[nH]c2ccccc12)C(=O)O | inactive
O=C(O)c1ccc(S(=O)(=O)N(Cl)Cl)cc1 | inactive
CC(=O)OCc1ccccc1 | inactive
COc1ccc(CCC(C)=O)cc1 | inactive
CC1(C)OC[C@@H]2O[C@@]3(C(=O)O)OC(C)(C)O[C@H]3[C@@H]2O1 | inactive
CCNC(=S)NCC | inactive
CN(C)c1ccc(O)c2c1C[C@H]1C[C@H]3[C@H](N(C)C)C(=O)C(C(N)=O)=C(O)[C@@]3(O)C(=O)C1=C2O | inactive
Cc1ccc(C(C)C)c(O)c1 | inactive
OCc1cccc(Oc2ccccc2)c1 | inactive
CCCOC(=O)c1ccccc1 | inactive
CNC(=S)N(C)C | inactive
C=CC[N+](C)(C)CC=C | inactive
NCCN1CCNCC1 | inactive
CCCCCCCCCCN | inactive
